# ChEMBL document CHEMBL2218924, “A broad activity screen in support of a chemogenomic map for kinase signalling research and drug discovery” (Biochem J, 2013)
# Key:
# [1] = target: T1, Serine/threonine-protein kinase TBK1 (Homo sapiens) (UniProt Q9UHD2); conditions: at 10 µM
# T1 sequence (whole entry): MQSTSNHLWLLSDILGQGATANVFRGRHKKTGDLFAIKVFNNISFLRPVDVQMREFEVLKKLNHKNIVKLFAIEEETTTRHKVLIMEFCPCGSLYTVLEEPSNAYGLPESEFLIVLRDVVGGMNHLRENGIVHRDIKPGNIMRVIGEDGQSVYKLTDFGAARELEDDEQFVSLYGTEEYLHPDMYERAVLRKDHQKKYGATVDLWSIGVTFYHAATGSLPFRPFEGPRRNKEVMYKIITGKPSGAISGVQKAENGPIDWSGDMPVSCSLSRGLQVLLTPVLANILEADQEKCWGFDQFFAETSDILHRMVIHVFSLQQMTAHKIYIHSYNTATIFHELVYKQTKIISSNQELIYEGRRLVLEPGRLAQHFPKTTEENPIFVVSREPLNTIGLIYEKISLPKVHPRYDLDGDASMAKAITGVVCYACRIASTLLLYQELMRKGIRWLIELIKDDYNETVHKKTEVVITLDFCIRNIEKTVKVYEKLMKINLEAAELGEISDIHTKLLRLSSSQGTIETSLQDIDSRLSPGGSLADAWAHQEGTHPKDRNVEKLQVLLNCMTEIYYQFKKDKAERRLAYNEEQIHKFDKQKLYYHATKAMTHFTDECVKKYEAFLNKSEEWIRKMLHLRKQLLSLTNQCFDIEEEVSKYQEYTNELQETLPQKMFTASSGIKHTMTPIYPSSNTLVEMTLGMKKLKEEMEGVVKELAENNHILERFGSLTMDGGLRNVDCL
# [2] = target: T2, Interleukin-1 receptor-associated kinase 4 (Homo sapiens) (UniProt Q9NWZ3); conditions: at 10 µM
# T2 sequence (whole entry): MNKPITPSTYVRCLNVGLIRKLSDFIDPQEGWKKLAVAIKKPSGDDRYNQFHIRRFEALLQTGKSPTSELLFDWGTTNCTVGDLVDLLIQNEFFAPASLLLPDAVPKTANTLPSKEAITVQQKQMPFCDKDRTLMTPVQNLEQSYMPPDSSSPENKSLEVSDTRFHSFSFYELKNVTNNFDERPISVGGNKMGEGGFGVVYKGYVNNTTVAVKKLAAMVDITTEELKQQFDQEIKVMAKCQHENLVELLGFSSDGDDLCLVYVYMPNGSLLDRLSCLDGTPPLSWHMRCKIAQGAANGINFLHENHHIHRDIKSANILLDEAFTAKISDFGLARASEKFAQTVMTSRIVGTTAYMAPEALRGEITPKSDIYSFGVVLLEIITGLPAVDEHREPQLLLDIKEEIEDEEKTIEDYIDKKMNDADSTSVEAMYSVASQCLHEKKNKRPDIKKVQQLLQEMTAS
# [3] = target: Insulin receptor-related protein (Homo sapiens) (UniProt P14616); conditions: at 1 µM
# [4] = target: T3, Inhibitor of nuclear factor kappa-B kinase subunit beta (Homo sapiens) (UniProt O14920); conditions: at 1 µM
# T3 sequence (whole entry): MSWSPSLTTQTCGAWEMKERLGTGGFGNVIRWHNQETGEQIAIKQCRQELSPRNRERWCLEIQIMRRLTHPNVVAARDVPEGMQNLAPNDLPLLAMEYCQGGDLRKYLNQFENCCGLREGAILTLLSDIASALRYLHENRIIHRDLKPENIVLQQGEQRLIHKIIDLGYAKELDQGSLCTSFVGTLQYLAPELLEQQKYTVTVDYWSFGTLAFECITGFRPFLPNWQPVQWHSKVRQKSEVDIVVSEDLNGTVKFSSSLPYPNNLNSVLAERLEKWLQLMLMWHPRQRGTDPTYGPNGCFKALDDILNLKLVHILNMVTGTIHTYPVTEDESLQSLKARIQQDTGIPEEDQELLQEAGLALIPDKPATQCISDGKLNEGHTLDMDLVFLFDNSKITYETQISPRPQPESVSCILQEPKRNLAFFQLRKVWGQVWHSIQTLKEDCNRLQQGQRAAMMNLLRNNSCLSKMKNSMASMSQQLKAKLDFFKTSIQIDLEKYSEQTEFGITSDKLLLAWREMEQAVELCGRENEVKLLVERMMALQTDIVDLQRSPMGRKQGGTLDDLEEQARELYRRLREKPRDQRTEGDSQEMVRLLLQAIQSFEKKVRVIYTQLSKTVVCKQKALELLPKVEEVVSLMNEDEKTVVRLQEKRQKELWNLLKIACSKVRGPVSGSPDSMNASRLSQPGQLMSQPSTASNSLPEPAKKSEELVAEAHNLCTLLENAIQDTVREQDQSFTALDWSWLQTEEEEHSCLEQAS
# [5] = target: T3, Inhibitor of nuclear factor kappa-B kinase subunit beta (Homo sapiens); conditions: at 10 µM
# [6] = target: Interleukin-1 receptor-associated kinase 1 (Homo sapiens) (UniProt P51617); conditions: at 10 µM
# [7] = target: T4, TGF-beta receptor type-1 (Homo sapiens) (UniProt P36897); conditions: at 1 µM
# T4 sequence (whole entry): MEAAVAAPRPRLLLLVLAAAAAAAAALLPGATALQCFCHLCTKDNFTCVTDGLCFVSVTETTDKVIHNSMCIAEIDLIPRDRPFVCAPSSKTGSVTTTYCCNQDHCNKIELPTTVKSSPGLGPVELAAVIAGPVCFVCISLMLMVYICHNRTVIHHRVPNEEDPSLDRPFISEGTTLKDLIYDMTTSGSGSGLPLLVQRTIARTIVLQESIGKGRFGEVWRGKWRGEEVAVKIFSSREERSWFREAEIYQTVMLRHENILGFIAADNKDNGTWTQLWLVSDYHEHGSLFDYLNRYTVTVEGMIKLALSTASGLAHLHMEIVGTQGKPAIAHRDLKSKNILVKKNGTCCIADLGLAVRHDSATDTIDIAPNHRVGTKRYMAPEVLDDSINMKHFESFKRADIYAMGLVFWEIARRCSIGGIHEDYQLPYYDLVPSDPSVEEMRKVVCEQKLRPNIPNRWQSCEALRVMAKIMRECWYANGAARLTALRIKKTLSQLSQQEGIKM
# [8] = target: Insulin-like growth factor 1 receptor (Homo sapiens) (UniProt P08069); conditions: at 1 µM
# [9] = target: Insulin-like growth factor 1 receptor (Homo sapiens) (UniProt P08069); conditions: at 10 µM
# [10] = target: T5, Inhibitor of nuclear factor kappa-B kinase subunit alpha (Homo sapiens) (UniProt O15111); conditions: at 1 µM
# T5 sequence (whole entry): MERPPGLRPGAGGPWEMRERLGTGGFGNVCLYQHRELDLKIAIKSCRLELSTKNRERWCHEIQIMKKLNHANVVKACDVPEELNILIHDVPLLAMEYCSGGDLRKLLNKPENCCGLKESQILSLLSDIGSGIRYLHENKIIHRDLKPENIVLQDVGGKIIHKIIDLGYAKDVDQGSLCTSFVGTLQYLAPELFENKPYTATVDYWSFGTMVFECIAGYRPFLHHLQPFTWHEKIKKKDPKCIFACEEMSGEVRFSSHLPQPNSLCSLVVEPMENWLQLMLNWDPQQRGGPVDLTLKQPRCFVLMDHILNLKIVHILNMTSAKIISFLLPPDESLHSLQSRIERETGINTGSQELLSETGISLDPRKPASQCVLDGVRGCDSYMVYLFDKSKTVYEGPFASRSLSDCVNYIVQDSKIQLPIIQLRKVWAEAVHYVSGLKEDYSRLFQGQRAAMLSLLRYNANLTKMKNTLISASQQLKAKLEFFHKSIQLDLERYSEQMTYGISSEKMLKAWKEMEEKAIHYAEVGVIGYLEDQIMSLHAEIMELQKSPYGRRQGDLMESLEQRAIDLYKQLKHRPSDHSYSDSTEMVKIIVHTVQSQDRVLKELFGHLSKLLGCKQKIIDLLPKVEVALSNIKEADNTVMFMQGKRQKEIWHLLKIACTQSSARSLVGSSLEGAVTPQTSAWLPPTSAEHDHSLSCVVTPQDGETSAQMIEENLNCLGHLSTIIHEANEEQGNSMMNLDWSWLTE
# [11] = target: T5, Inhibitor of nuclear factor kappa-B kinase subunit alpha (Homo sapiens); conditions: at 10 µM
# [12] = target: Insulin receptor (Homo sapiens) (UniProt P06213); conditions: at 1 µM
# [13] = target: Insulin receptor (Homo sapiens) (UniProt P06213); conditions: at 10 µM
# [14] = target: Insulin receptor (Homo sapiens) (UniProt P06213); conditions: at 1 µM; remark: listed apart in the source
# [15] = target: Insulin receptor (Homo sapiens) (UniProt P06213); conditions: at 10 µM; remark: listed apart in the source
# [16] = target: Interleukin-1 receptor-associated kinase 1 (Homo sapiens) (UniProt P51617); conditions: at 1 µM
# [17] = target: T2, Interleukin-1 receptor-associated kinase 4 (Homo sapiens); conditions: at 1 µM
# [18] = target: Insulin receptor-related protein (Homo sapiens) (UniProt P14616); conditions: at 10 µM
# [19] = target: T6, Tyrosine-protein kinase ITK/TSK (Homo sapiens) (UniProt Q08881); conditions: at 1 µM
# T6 sequence (whole entry): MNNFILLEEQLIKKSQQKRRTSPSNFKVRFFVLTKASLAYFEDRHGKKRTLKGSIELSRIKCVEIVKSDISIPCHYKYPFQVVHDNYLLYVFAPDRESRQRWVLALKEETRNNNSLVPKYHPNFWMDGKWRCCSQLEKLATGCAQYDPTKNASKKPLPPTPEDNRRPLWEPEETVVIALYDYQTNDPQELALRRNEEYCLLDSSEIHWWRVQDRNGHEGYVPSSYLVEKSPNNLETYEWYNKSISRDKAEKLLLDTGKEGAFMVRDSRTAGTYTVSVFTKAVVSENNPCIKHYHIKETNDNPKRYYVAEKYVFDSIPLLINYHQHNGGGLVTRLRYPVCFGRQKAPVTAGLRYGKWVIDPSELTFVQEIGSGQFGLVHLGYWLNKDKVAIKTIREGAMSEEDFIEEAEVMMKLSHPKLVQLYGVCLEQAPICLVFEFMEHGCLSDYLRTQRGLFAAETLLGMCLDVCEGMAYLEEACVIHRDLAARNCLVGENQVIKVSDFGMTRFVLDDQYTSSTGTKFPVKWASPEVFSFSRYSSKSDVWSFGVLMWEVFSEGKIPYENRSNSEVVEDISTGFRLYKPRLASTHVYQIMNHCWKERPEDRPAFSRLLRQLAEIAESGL
# [20] = target: T4, TGF-beta receptor type-1 (Homo sapiens); conditions: at 10 µM
# Interleukin-1 receptor-associated kinase 1 (Homo sapiens), sequence (P51617 whole entry, looked up): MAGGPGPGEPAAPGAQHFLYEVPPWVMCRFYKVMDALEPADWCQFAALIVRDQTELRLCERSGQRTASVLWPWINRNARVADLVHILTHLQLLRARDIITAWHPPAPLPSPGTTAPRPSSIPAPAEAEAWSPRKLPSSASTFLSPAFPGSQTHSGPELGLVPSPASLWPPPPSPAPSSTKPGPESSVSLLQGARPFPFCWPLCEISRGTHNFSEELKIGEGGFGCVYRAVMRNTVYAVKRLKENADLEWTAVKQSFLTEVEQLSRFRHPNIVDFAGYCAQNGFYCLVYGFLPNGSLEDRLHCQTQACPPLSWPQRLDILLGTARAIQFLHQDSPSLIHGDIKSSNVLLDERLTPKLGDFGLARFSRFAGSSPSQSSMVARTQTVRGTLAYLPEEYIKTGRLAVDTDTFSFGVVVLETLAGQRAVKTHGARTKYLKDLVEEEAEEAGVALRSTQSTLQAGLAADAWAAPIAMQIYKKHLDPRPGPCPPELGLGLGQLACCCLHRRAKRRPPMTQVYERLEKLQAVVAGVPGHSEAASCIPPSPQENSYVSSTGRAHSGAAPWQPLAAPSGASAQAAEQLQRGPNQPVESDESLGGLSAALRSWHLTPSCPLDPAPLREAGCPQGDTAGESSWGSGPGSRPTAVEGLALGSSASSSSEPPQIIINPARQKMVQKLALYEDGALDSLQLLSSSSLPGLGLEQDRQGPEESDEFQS
# Insulin receptor-related protein (Homo sapiens), sequence (P14616 27-742 limits assumed): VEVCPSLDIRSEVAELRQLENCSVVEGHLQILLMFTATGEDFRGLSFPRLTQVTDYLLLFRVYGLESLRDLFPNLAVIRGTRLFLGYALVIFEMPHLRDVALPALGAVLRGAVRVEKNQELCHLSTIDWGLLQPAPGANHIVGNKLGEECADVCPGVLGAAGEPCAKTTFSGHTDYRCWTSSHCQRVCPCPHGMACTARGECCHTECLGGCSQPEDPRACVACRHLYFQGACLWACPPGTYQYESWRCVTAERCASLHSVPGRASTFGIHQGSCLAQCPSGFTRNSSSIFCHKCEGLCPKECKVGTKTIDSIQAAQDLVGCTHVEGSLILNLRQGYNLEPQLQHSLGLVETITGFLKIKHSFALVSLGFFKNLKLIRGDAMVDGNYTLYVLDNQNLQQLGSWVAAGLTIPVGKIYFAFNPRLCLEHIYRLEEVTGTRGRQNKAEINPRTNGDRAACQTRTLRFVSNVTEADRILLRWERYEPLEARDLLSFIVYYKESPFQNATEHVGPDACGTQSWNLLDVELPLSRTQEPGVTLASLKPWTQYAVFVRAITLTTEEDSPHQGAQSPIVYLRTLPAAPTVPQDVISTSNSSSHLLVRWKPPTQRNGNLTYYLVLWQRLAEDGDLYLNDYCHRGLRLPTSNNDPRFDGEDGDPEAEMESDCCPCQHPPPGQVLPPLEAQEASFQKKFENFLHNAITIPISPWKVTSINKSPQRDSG
# Insulin receptor-related protein (Homo sapiens), sequence (P14616 747-1297 limits assumed): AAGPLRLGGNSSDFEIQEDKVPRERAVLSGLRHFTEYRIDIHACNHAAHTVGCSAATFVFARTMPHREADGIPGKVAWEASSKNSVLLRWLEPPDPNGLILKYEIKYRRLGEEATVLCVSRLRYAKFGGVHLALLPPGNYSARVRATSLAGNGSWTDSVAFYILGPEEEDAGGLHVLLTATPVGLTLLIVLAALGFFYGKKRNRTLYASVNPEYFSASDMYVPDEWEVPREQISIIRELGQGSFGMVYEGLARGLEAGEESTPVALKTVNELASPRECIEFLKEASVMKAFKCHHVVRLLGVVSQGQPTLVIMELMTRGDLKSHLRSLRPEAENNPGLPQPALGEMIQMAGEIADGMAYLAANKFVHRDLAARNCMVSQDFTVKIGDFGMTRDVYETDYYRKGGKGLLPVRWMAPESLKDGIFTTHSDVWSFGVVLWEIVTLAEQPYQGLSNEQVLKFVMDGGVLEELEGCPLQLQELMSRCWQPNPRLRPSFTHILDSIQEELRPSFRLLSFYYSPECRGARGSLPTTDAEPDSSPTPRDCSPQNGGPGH
# Insulin-like growth factor 1 receptor (Homo sapiens), sequence (P08069 31-736 limits assumed): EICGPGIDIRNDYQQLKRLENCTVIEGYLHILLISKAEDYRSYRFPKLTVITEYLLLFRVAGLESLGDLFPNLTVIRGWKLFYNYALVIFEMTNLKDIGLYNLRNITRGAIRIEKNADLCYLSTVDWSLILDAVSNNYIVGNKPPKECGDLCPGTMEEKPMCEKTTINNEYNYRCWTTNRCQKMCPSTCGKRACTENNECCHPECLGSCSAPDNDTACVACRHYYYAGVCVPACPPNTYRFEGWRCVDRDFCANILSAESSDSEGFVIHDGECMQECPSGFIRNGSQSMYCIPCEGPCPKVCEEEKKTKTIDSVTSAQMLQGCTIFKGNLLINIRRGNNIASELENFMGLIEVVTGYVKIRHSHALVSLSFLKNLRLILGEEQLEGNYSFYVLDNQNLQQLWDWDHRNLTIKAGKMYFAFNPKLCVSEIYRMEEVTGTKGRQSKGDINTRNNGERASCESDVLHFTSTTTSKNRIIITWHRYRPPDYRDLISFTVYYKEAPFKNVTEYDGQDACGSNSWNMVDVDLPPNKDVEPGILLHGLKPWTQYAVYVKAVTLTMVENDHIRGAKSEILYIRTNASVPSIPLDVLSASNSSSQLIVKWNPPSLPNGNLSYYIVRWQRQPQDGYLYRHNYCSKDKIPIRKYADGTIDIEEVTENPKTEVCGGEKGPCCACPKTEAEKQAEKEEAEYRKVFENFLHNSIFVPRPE
# Insulin-like growth factor 1 receptor (Homo sapiens), sequence (P08069 741-1367 limits assumed): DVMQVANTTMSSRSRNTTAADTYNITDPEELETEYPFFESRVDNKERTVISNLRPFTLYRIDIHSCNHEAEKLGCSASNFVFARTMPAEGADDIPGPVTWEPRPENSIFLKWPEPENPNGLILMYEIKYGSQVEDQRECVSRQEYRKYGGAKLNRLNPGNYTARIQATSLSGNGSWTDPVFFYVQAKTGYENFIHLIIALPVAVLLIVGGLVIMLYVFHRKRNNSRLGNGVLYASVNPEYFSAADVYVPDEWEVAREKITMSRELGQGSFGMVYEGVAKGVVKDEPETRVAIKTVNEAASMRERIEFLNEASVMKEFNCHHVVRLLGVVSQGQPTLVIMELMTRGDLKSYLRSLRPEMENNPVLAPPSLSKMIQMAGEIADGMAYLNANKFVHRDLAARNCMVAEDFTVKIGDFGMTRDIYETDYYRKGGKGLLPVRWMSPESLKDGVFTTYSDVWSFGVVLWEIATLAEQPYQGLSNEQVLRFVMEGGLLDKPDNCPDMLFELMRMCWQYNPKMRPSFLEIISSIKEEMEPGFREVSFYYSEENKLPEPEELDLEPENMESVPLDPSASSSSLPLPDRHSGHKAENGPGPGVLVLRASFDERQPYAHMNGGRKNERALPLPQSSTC
# Insulin receptor (Homo sapiens), sequence (P06213 28-758 limits assumed): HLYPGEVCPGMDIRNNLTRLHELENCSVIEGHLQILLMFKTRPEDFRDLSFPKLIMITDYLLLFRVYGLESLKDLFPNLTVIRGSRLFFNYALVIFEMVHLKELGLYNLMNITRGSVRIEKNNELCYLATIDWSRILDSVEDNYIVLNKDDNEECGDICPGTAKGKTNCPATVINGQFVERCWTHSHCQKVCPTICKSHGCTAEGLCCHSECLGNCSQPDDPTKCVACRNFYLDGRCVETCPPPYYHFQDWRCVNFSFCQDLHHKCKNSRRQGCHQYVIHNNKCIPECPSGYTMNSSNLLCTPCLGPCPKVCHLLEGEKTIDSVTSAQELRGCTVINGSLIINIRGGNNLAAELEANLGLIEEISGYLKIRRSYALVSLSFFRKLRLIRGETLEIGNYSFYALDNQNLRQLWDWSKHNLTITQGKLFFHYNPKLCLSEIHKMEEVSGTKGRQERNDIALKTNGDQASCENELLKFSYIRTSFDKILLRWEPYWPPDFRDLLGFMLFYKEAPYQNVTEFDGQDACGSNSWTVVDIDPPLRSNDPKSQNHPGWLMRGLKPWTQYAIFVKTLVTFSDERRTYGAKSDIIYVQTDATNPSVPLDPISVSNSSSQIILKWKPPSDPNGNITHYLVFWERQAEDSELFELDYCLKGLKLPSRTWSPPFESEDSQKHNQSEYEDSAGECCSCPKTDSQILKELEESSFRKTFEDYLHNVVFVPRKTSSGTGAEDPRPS
# Insulin receptor (Homo sapiens), sequence (P06213 763-1382 limits assumed): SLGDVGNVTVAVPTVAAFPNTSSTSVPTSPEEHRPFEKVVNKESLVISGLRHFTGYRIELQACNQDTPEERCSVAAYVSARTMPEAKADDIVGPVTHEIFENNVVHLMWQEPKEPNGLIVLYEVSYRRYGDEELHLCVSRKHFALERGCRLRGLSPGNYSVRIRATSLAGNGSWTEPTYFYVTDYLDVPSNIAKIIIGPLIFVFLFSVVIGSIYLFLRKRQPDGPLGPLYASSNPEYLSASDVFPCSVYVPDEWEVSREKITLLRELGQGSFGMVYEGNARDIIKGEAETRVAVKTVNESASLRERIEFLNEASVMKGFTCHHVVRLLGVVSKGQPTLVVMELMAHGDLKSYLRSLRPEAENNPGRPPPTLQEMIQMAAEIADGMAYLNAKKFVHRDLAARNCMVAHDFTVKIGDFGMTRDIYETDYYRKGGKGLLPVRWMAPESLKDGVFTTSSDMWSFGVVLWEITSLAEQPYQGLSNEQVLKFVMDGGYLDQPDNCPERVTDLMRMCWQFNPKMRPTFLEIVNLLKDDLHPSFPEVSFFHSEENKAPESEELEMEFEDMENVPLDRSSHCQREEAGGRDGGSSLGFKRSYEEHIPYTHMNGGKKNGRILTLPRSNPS
structure (smiles),measurement,setting,value
NC(=O)c1ccc(-c2nc(-c3ccc4c(c3)OCCO4)c(-c3ccccn3)[nH]2)cc1,residual activity,[1],72%
same,residual activity,[2],97%
same,residual activity,[3],124%
O=S(=O)(NCCNC/C=C/c1ccc(Br)cc1)c1cccc2cnccc12,residual activity,[1],66%
same,residual activity,[4],126%
same,residual activity,[5],100%
same,residual activity,[6],75%
O=C1NC(=O)c2c1c1c3ccccc3[nH]c1n1cncc21,residual activity,[1],35%
same,residual activity,[7],91%
same,residual activity,[8],45%
same,residual activity,[9],30%
same,residual activity,[10],63%
same,residual activity,[11],55%
same,residual activity,[4],94%
same,residual activity,[5],80%
same,residual activity,[12],10%
same,residual activity,[13],15%
same,residual activity,[14],31%
same,residual activity,[15],19%
same,residual activity,[16],76%
same,residual activity,[6],66%
same,residual activity,[17],61%
same,residual activity,[2],56%
same,residual activity,[3],5%
same,residual activity,[18],3%
same,residual activity,[19],85%
O=C1NC(=O)C(c2cn(CCCn3ccnc3)c3ccccc23)=C1Nc1ccccc1,residual activity,[1],9%
same,residual activity,[10],112%
same,residual activity,[11],103%
same,residual activity,[16],81%
same,residual activity,[6],76%
same,residual activity,[17],45%
same,residual activity,[2],32%
same,residual activity,[3],135%
same,residual activity,[18],65%
CCOc1nc(NC(=O)Cc2cc(OC)ccc2OC)cc(N)c1C#N,residual activity,[1],68%
same,residual activity,[17],81%
same,residual activity,[2],81%
CCN(CC)CCNC(=O)c1c(C)[nH]c(/C=C2\C(=O)Nc3ccc(Cl)cc32)c1C,residual activity,[1],1%
same,residual activity,[8],30%
same,residual activity,[9],3%
same,residual activity,[11],65%
same,residual activity,[4],98%
same,residual activity,[12],32%
same,residual activity,[13],6%
same,residual activity,[14],8%
same,residual activity,[15],0%
same,residual activity,[16],9%
same,residual activity,[6],0%
same,residual activity,[17],22%
same,residual activity,[2],7%
same,residual activity,[3],13%
same,residual activity,[18],0%
same,residual activity,[19],21%
COc1ccc(-c2cnc3c(-c4ccsc4)cnn3c2)cc1,residual activity,[1],85%
same,residual activity,[10],91%
same,residual activity,[11],90%
same,residual activity,[4],100%
same,residual activity,[5],95%
same,residual activity,[12],91%
same,residual activity,[16],98%
same,residual activity,[6],84%
same,residual activity,[17],124%
same,residual activity,[2],94%
c1ccc(-c2cnc(Nc3ccc(OCCN4CCCC4)cc3)s2)cc1,residual activity,[1],23%
same,residual activity,[20],74%
same,residual activity,[10],77%
same,residual activity,[11],66%
same,residual activity,[4],116%
same,residual activity,[6],42%
same,residual activity,[17],124%
same,residual activity,[2],80%
same,residual activity,[3],135%
same,residual activity,[18],65%
same,residual activity,[19],81%
COc1ccc(CNC(=O)Nc2ncc([N+](=O)[O-])s2)cc1,residual activity,[1],59%
same,residual activity,[10],111%
same,residual activity,[11],113%
same,residual activity,[4],109%
same,residual activity,[5],108%
same,residual activity,[6],103%
same,residual activity,[17],72%
same,residual activity,[2],78%
